Screens (PubChem)
This is a sample that favours compounds with a hit; in the whole collection about 3.9% have one here.
BoNT-A LC inh2 = BoNT/A light chain protease inhibitors, primary screen, biochemical, flow cytometry, MLPCN library; actives 0.17% (n = 360,000); inhibition, % at 10 µM; Botulinum neurotoxin type A light chain protease (Clostridium botulinum A str. ATCC 3502); multiplex microsphere protease substrate cleavage; AID 588499, 2011
CCHF vOTU inh = CCHFV vOTU protease inhibitors, primary screen, biochemical, Pep-AMC substrate, fluorescence; inhibition, % at 11.5 µM; actives 0.55% (n = 370,000); Crimean-Congo hemorrhagic fever virus L polyprotein viral ovarian tumor (vOTU) protease …; AID 651958, 2012; in the data active = inhibition above about 30%
Anthrax LF inh2 = Bacillus anthracis LF protease inhibitors, primary screen, biochemical, multiplex microsphere, MLPCN library | Lethal factor (Bacillus anthracis), P15917 | multiplex microsphere protease cleavage assay | inhibition, % at 10 µM | actives 0.12% (n = 360,000)
3CLpro inhibitor = SARS-CoV 3CLpro protease inhibitors, primary screen, biochemical, quenched FRET. Replicase polyprotein 1ab (Severe acute respiratory syndrome coronavirus), P0C6X7. recombinant SARS-CoV 3CLpro, quenched FRET peptide cleavage. inhibition, % at 6 µM. AID 1706, 2009. actives 0.14% (n = 290,000); in the data active = inhibition above about 12%
Autofluor counter = flagged as autofluorescent in microsphere protease counterscreen | compound autofluorescence counterscreen, microsphere flow cytometry; active compounds read high | fluorescence intensity (no concentration beside the values) | actives 3.1% (n = 360,000) | AID 624483; in the data active = fluorescence intensity above about 16000; inconclusive = no clear call, values can overlap the other calls
BoNT F protease = BoNT/F light chain protease inhibitors, primary screen, biochemical, flow cytometry, MLPCN library | Multiplex microsphere protease cleavage assay | inhibition, % at 10 µM | actives 0.22% (n = 360,000) | AID 588497, 2011; in the data active = inhibition above about 35%, passing the limit was not always enough; inconclusive = no clear call, values can overlap the other calls
Large screens that a line does not name were inactive. Cut-off read from the data, not from the text of the source, unless noted: active = inhibition above about 30%; inconclusive = no clear call, values can overlap the other calls; inactive = below that.

Cc1cc(NC(=O)c2cccnc2)ccc1NC(=O)c1ccco1	Autofluor counter 22536
c1ccc(-n2nnnc2SCc2ccccn2)cc1	none
CCOC(=O)N1CCN(C(=O)/C(=C/c2cccc3ccccc23)NC(=O)c2ccc(OC)cc2)CC1	Autofluor counter 24028
Cc1ccc2c(c1)sc1nc(=O)n(-c3ccc(Cl)cc3)c(=O)n12	Autofluor counter 19455
CCOc1ccc(C(=O)NCCc2cnc[nH]2)cc1	BoNT F protease 49.9
CCOC(=O)C1=CCN(S(=O)(=O)c2ccc(Cl)cc2)C1c1cccc(C)c1 (centres undefined)	none (no result: 3CLpro inhibitor)
CCN(CC)C(=O)CSc1nnc([C@@H](NC(=O)OC(C)(C)C)C(C)C)o1	Autofluor counter 17771
O=C(NCCNC(=O)c1ccc(Cl)cc1Cl)c1ccc(Cl)cc1Cl	none (no result: 3CLpro inhibitor)
CC(CN1CCCCC1)OC(=O)/C=C/c1ccccc1 (centres undefined)	BoNT F protease 36.2
O=C(c1ccc(Oc2ccccc2)cc1)c1nc2c(n1O)CCCC2	BoNT-A LC inh2 inconclusive, Autofluor counter 23776
NC(=O)c1c(-c2ccccc2)oc2ccc(O)cc12	Autofluor counter 22271
CCOC(=O)c1cnc(-n2nc(C)cc2C)nc1N(CC)CC	BoNT-A LC inh2 inconclusive, Autofluor counter 18780
Cc1ccc(NC(=O)C2CCCN2S(=O)(=O)c2cccnc2)cc1C (centres undefined)	none (no result: BoNT-A LC inh2, Anthrax LF inh2, 3CLpro inhibitor, Autofluor counter, BoNT F protease)
CCOCC(=O)Nc1ccc(S(=O)(=O)NCC2CCCO2)cc1 (centres undefined)	none
COc1ccc(NC(C)C(=O)Nc2ccc(C#N)cc2)cc1Cl (centres undefined)	BoNT-A LC inh2 inconclusive, Autofluor counter 22894
O=C(O)/C=C1\NC(=O)c2ccccc21	none
CC(NC(=O)C1CCCN(C(=O)N(C)C)C1)c1ccccc1 (centres undefined)	Autofluor counter 20508
CSCC[C@H](NC(=O)OC(C)(C)C)c1nnc(SCC(N)=O)o1	none
Cc1ccc(N(CC(=O)Nc2c(C)cccc2C)S(C)(=O)=O)cc1	none
CCC(=O)Nc1ccc2nc(SCC(=O)N3CCCC3)sc2c1	Autofluor counter 20940 (no result: CCHF vOTU inh)
CC(=O)Nc1cccc(/C(C)=N/NC(=O)c2ccc3c(c2)OCO3)c1	none
COc1ccccc1N1CCN(C(=O)C2C3C=CC4(CN(Cc5ccccc5Cl)C(=O)C24)O3)CC1 (centres undefined)	Autofluor counter 20591
COc1cc(/C=C2\SC(=S)N(C(C(=O)O)c3ccccc3)C2=O)cc(OC)c1OC (centres undefined)	none
CC(=O)Nc1ccc(NC(=O)C(F)(F)F)cc1	BoNT-A LC inh2 inconclusive, Autofluor counter 22771
Nc1c(S(=O)(=O)c2cccc(Cl)c2)c2nc3ccccc3nc2n1CCN1CCOCC1	Autofluor counter 16491
CCOc1ccccc1C(=O)NCCc1cnc[nH]1	none
O=C(CSC1=NCCS1)Nc1ccc(S(=O)(=O)N2CCCCCC2)cc1	Autofluor counter 23340
O=C(Nc1ccc(O)cc1)c1cc(S(=O)(=O)N2CCCC2)ccc1Cl	Autofluor counter 20180
COC(=O)c1ccc(NC(=S)N2CCN(Cc3cccc(C)c3)CC2)cc1	Autofluor counter 21917
CCOc1ccc(C(C)=O)cc1COc1cccnc1[N+](=O)[O-]	none
O=C(OC12CCCN(C1)/C(=C/c1cccnc1)C2)C1CCCCC1 (centres undefined)	none (no result: BoNT-A LC inh2, Anthrax LF inh2, 3CLpro inhibitor, Autofluor counter, BoNT F protease)
O=C(O)CCCNS(=O)(=O)c1ccc(F)cc1	Autofluor counter 24742
CCOC(=O)C1CCCCN1Cc1ccccc1C(F)(F)F (centres undefined)	Autofluor counter 17635
CC(=O)Nc1ccc(S(=O)(=O)NCCc2ccc(F)cc2)cc1	Autofluor counter 19405
C[C@H](O)[C@@H]1CN2CCc3ccc(N4CCOCC4)cc3[C@@H]2C[C@@H]1N(C)C(=O)c1ccccc1F	none (no result: BoNT-A LC inh2, Anthrax LF inh2, 3CLpro inhibitor, Autofluor counter, BoNT F protease)
COC(=O)[C@]12C[C@H](CC(=O)NCC34CC5CC(CC(C5)C3)C4)C(=O)N(Cc3ccco3)C1=C[C@H](C(C)(C)C)O[C@@H]2C	none (no result: BoNT-A LC inh2, Anthrax LF inh2, 3CLpro inhibitor, Autofluor counter, BoNT F protease)
COc1ccc(C)cc1C1=CC(=O)C[C@H](c2ccc(F)cc2)C1	none (no result: 3CLpro inhibitor)
COc1cccc(C(=O)Nc2ccc(-n3nncc3C(C)(C)C)cc2)c1	none
CC1(C)NC(=O)N(CCCCOc2ccc(Cl)cc2C=O)C1=O	none
Cc1ccc(C(=O)NNC(=O)CSc2nnc(-c3ccncc3)n2C)cc1	Autofluor counter 16351
Cn1c(/C(C#N)=C(\O)c2ccc(S(=O)(=O)N3CCCCC3)cc2)nc2ccccc21	Autofluor counter 23146
